Laboratory results from ChEMBL document CHEMBL4513216, “Probing the Open Global Health Chemical Diversity Library for Multistage-Active Starting Points for Next-Generation Antimalarials” (ACS Infect Dis, 2020).
Hit rate of the full screen: of about 69,000 compounds, about 8,600 (12%) showed an effect of 50% or more. For the sample, strong results were picked, then their nearest neighbours and some compounds at random.

system: Plasmodium berghei; assay: Screen against P. berghei liver stage (PbLuc), transformed with Luciferase, at 10uM; format: functional, HepG2; conditions: tested at 10 uM

| Compound | INHIBITION [%] |
| --- | --- |
| Cc1cc(C)c2c(OCC(=O)NC(C)C)nn(C)c2n1 | 37.1 |
| CC(C)CN1CCO[C@H]2CCN(c3cnccn3)CC[C@@H]21 | 16.6 |
| Cn1ccnc1CNC(=O)N(CCCO)C1CCCc2ccccc21 (stereo unspecified) | -17.4 |
| O=C(NCc1ccc2c(c1)OCO2)Nc1cccnc1N1CCCC1 | -4.94 |
| O=C(NCc1cccc(F)c1)N1CCc2ncnc(NC3CC3)c2CC1 | 16.8 |
| CS(=O)(=O)NC[C@H]1OC[C@@H]2CCN(CCc3ccccc3)C[C@@H]21 | 43.4 |
| CCC1=N[C@@]2(CC[C@@H]3CN(Cc4ccc(Cl)cc4)C[C@@H]32)C(=O)N1 | 35.3 |
| O=C(c1cnc(O)c(Cl)c1)N1CCCC(c2nccs2)C1 (stereo unspecified) | 26.9 |
| CCCC1(C(=O)O)CCCN(C(=O)c2cc(Cl)ccc2F)C1 (stereo unspecified) | 36.5 |
| Cc1nc(CN2CCC3(CC2)CCN(C(=O)c2cscn2)C3)cs1 | 75.4 |
| CC(=O)NCC1CCN(C(=O)c2c[nH]c3cc(Cl)ccc23)CC1 | 35.3 |
| CCN1CCN(C)C2(CCN(C(=O)CC(F)(F)F)CC2)C1=O | 71.3 |
| Cc1ncc(CN(C)Cn2nc(-c3ccccc3)oc2=O)s1 | 3.41 |
| CC(Cn1ccnc1)NC(=O)N(C)Cc1ccc2c(c1)OCCO2 (stereo unspecified) | 36.1 |
| O=C(OC1CCC1)c1ncccc1C(F)(F)F | 42.8 |
| CCCOc1cccc(CNC(=O)CN2CCN(C)CC2C)c1 (stereo unspecified) | 36.9 |
| Cc1cccc2c(CCNC(=O)NCC[S+](C)[O-])c[nH]c12 (stereo unspecified) | 26.4 |
| Cc1cc(C)n(CCCNC(=O)C2CCCO2)n1 (stereo unspecified) | 6.09 |
| CCc1ccccc1CNC(=O)NCc1cnn(C)c1 | 13.9 |
| CCN(C(C)=O)C(c1ccc(Cl)cc1)c1ccccn1 (stereo unspecified) | 33.7 |
| CN1CCC(n2cc3nc(N)[nH]cc-3c2=O)CC1 | 43.3 |
| O=C(c1ccccn1)N1CCc2ncc(Cn3cccn3)n2CC1 | -14.2 |
| c1csc(CN2CCc3nnc(COc4cncnc4)n3CC2)c1 | 20.5 |
| Cc1cccc(NC(=O)N2CCC3(CC(=O)N(c4ccsc4)C3)C2)c1 (stereo unspecified) | 12.4 |

| Compound | INHIBITION [%] |
| --- | --- |
| CC[C@@H]1N(Cc2ccncc2)CCC[C@]12CCC(=O)N2C | 18.6 |
| Cc1ccc(C(=O)N2CC[C@H]3[C@H]2CCN3CC2CCOCC2)cc1F | 67.2 |
| O=S(=O)(c1c(F)cccc1F)N1CCCC1c1nnc2n1CCCCC2 (stereo unspecified) | -21.2 |
| Cn1ccnc1SCCNc1nccc(C(F)(F)F)n1 | -1.16 |
| CCc1nc(C2CCCN2CC(=O)Nc2cc(C)on2)no1 (stereo unspecified) | 22.3 |
| N[C@H]1CCCN(S(=O)(=O)c2ccc(C(=O)NCC(F)F)cc2)C1 | 66.1 |
| CN(CCN1CCN(c2ccccc2)CC1)C(=O)Nc1ccncc1 | 73.2 |
| Cc1nc(CN2C(=O)COC3(CCN(C)CC3)C2C)cs1 (stereo unspecified) | 8.03 |
| COCCC1(C(=O)O)CCCN(C(=O)c2cc(F)ccc2OC)C1 (stereo unspecified) | 79.7 |
| COCCN1C(=O)CCC12CCCN(Cc1ccccc1F)C2 (stereo unspecified) | 44.5 |
| COc1ccc(C2(C(=O)NCc3c(C)ncc4c3CCNC4)CC2)cc1 | 44.3 |
| CNC(=O)c1cccnc1NCc1ccc(Cn2ccnc2)cc1 | 85.7 |
| Cc1ccc(OCC(=O)Nc2ccc(S(C)(=O)=O)cc2)cc1C | 59.4 |
| Cn1cc(-c2ncnc3c2CCN(CC2CCOC2)CC3)cn1 (stereo unspecified) | 25.8 |
| CCn1ncc(CN2CCc3nc(-c4cccnc4)nc(O)c3C2)c1C | 29.2 |
| O=C(c1c2c(N3CCCC3)ncnc2n2ccccc12)N1CCOCC1 | 36.2 |
| c1ccc(-n2cc(CN3CCCC3Cn3cccn3)nn2)cc1 (stereo unspecified) | -18 |
| COc1ccc(C)cc1C(=O)NC(CC(=O)O)c1cccs1 (stereo unspecified) | 52.3 |
| CC(C)Oc1ccc(CNC(=O)CCN2C(=O)CCC2=O)cc1F | -38.75 |
| Cc1cc(NC(=O)CNC2CCc3ncnn3C2)on1 (stereo unspecified) | 6.67 |
| CN(C)Cc1ccnc(C2CN(CCc3ccccc3)CCO2)n1 (stereo unspecified) | 17.4 |
| Cc1cccc(NC(=O)C2CSc3ncc(C)c(=O)n3C2)n1 (stereo unspecified) | 6.83 |
| O=C(CCc1nccs1)N1CCCC(n2cccn2)C1 (stereo unspecified) | 38.5 |
| CC1CN(CC(=O)NC(=O)NCc2cccs2)CCN1CC(F)(F)F (stereo unspecified) | 3.03 |

| Compound | INHIBITION [%] |
| --- | --- |
| CNCC(=O)N1CCCC1c1nc(C(C)C)no1 (stereo unspecified) | 6.33 |
| Cc1ccc(CN2CCC3(CC2)C(=O)Nc2ccccc23)s1 | 23.5 |
| Cc1cc(C)n(CC2CCCN2CC(=O)N(C)Cc2ccco2)n1 (stereo unspecified) | 4.71 |
| Cc1nc(-c2ccc(F)c(F)c2)cc(C2CCNCC2)n1 | -2.09 |
| Cc1ccc(C2CCCN2S(=O)(=O)N(C)CCc2ccccn2)o1 (stereo unspecified) | -17.35 |
| COc1ccc(-c2cc(C3CC3)c(C#N)c(N)n2)cc1F | -60.9 |
| CNc1cc2c(nn1)CCN(C(=O)c1ccoc1)C2 | 51.3 |
| CC(=O)N[C@@H]1CN(c2nc(C(N)=O)cs2)C[C@H]1c1ccc(C)o1 | 35 |
| Cc1nc(CNc2cccc(Cl)c2Cl)cs1 | 50 |
| O=C(NC[C@H]1OC[C@@H](NC2CCNCC2)[C@@H]1O)C1CCCC1 | 24.5 |
| Cc1ccc2c(n1)N(CC(C)C)CCN(C(=O)Cc1ccccn1)C2 | 2.41 |
| CC(C#N)CSc1ccccc1NCC(=O)NC(=O)NC(C)(C)C (stereo unspecified) | 61.3 |
| CCCNC(=O)c1ncn2c1CN(CC(C)C)S(=O)(=O)c1ccccc1-2 | 57.9 |
| Cc1ccc(CN2CCOC3(CCN(C(=O)C4CCOC4)CC3)C2)cc1 (stereo unspecified) | 39.3 |
| COCC(O)CN(C)C(=O)NCc1ccc(S(C)(=O)=O)cc1 (stereo unspecified) | 29.4 |
| CC(C)c1nnc2n1CCN(C(=O)c1cnc(C3CC3)s1)C2 | 43.1 |
| CCOCc1cnc2n1CCN(C(=O)c1ccccc1)C2C (stereo unspecified) | 57.5 |
| COCCN(C)C(=O)Nc1ccc2c(ccn2CCOC)c1 | 58.4 |
| O=C1CCCN1c1cccc(CNCc2nc(C3CC3)no2)c1 | 29.6 |
| O=C(Cn1ccnc1)N1CC[C@H](Oc2cccc(F)c2)[C@@H](O)CC1 | 13.85 |
| CCN(Cc1c(C)nn(CC)c1C)S(=O)(=O)c1cnn(C)c1C | 38.3 |
| Cc1nc(CN2CCCCC2CCc2cccs2)co1 (stereo unspecified) | 24.9 |
| CC(C)(C)c1ncc(C(=O)NC(C(N)=O)c2ccccc2)s1 (stereo unspecified) | 3.15 |
| Cc1nnc(N2CCCC3(CN(Cc4nccs4)CCO3)C2)o1 (stereo unspecified) | 8.67 |

| Compound | INHIBITION [%] |
| --- | --- |
| CSCC(=O)Nc1cccc(Oc2ccccn2)c1 | -9.93 |
| CNC(=O)c1ccc(C(=O)N2CCCC(n3ccnc3)C2)cn1 (stereo unspecified) | 18.2 |
| O=C(CN1CCCC1Cn1cncn1)NCC1(c2ccccc2)CC1 (stereo unspecified) | 89.1 |
| Cn1nc(C(=O)N2CCOCC2)cc1C(=O)Nc1ncc(Cl)cc1Cl | -0.71 |
| Cc1cc(N(C)CCn2ccnc2C)n2nccc2n1 | 48.1 |
| CC(C)N(Cc1ccccc1)C(=O)NCCNC(=O)c1cccnc1 | -17.8 |
| CCn1ccc(NS(=O)(=O)c2cccc(CSC)c2)n1 | -3.83 |
| O=S(=O)(c1ccc(Cl)cc1)N1CCN(CCCn2ccnc2)CC1 | 76.7 |
| Cc1nc(CN2CCCC(N(C)Cc3c(C)noc3C)C2)no1 (stereo unspecified) | 58 |
| CC(=O)N1CC2(CCCN(Cc3ccc(Cl)cc3)C2)Cc2ccccc21 (stereo unspecified) | 49.1 |
| OCC1N(Cc2ccco2)C2CCC1(O)CC2 (stereo unspecified) | 32.8 |
| CCN1C(=O)CCC12CCC(NC(=O)c1cnccn1)CC2 (stereo unspecified) | -43 |
| Nc1nnnn1NCc1cccc(Cl)c1Cl | 61.5 |
| Cc1cc2nc(O)c(O)nc2cc1S(=O)(=O)NC1CC1 | 60.7 |
| COc1ccc(-c2cc(=O)n3c(n2)CCCCC3)cc1 | 1.45 |
| CCn1nc(C)c(CNC(=O)NCC(C)(O)c2ccccc2)c1C (stereo unspecified) | -6.12 |
| CCOc1ccccc1CNC(=O)N1CCC(n2cncn2)CC1 | 63.5 |
| CCOCCn1c(=O)[nH]c2cc(C(=O)N(C)Cc3cnn(C)c3)ccc21 | 24.065 |
| CC(C)c1nnc(CN2CCCc3ccc(S(N)(=O)=O)cc32)o1 | -7.93 |
| COc1ccc(C(=O)NCc2ccon2)cc1F | 11.6 |
| COc1cccc(S(=O)(=O)N2C[C@@H](O)[C@H](N(C)C)C2)c1 | 9.98 |
| C[C@H]1CN(c2ccccn2)C[C@@]12CCN(Cc1cccnc1)C2=O | 48.4 |
| Cn1cc(CN2CCCC(n3c(=O)oc4ccccc43)C2)cn1 (stereo unspecified) | 2.14 |
| Cc1csc(N2CCN(Cc3nccn3C)CC2C)n1 (stereo unspecified) | 30 |

| Compound | INHIBITION [%] |
| --- | --- |
| CCc1cnc(N2CCC3(CC(=O)N(Cc4csc(C)n4)C3)C2)nc1 (stereo unspecified) | 34.4 |
| CCCN(CCc1ccccn1)C(=O)Cn1cnnn1 | -17.8 |
| O=C(c1cc(Cl)c[nH]1)N1CCCC(c2cc(C(F)(F)F)[nH]n2)C1 (stereo unspecified) | 88.2 |
| COCCN1C[C@@H]2OCCN(c3ccnc(N(C)C)n3)[C@@H]2C1 | -16.9 |
| COc1ccc(CNC(=O)c2nn(C)c3c2CS(=O)(=O)CC3)cc1 | 40 |
| C[C@@H]1C[C@@H]2CCN(Cc3ccncc3)C[C@H]2O1 | 15.9 |
| Cn1cccc1CNCC1CCCn2cc(C(C)(C)C)nc21 (stereo unspecified) | 22.3 |
| Cc1ccc(C)c(-n2ncc(C(=O)N(C)CCc3ccccn3)c2N)c1 | -3.33 |
| COc1ccc(CN2C[C@@H]3OCCN(c4ncccn4)[C@@H]3C2)cc1 | 32.4 |
| CC(=O)c1cccc(NC(=O)CN2CCCCC2C2OCCO2)c1 (stereo unspecified) | 1.81 |
| Cc1nc(C)c(C(C)NCc2c(C)nn(CC(C)C)c2N(C)C)s1 (stereo unspecified) | 50 |
| CC(C)c1noc(C(C)N2CCN(Cc3cccc(C#N)c3)CC2)n1 (stereo unspecified) | -8.11 |
| CC(C)c1ncncc1C(=O)NCCN1CCOCC1 | -1.33 |
| NS(=O)(=O)CCNC(=O)c1nnn(-c2ccc(F)cc2)c1C1CC1 | 36.8 |
| O=C(CN1CCOC(Cn2cccn2)C1)NCc1ccccn1 (stereo unspecified) | 11.2 |
| CCOc1cccc(CCNC(=O)Cc2cccc(O)c2)n1 | 37.2 |
| Cc1nc(CN2C(=O)C[C@H]3[C@H]2CCN3CC2CCOC2)cs1 (stereo partly specified) | 56.6 |
| CS(=O)(=O)N1CCC2(CC1)CN(CC1CC1)CC21CCNC1=O (stereo unspecified) | 3.81 |
| Cc1occc1C(=O)N1C[C@@H](OCc2cccnc2)[C@H]2OCCC[C@@H]21 | -63.1 |
| CN1CC(C(=O)NC2(c3ccc(Cl)cc3)CCOCC2)CC1=O (stereo unspecified) | 8.31 |
